From PubChem BioAssay
KCNQ2 inh: KCNQ2 (rat) channel inhibition; AID 2156; B-score at 10 µM; CHO-K1 KCNQ2, FluxOR thallium flux, 20 min; stronger effect = lower value; O88943; 1.1% of 310,000 active;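 active means fluorescence ratio B-score at most minus 3 library SDs, with starting brightness B-score within 2 library SDs, cut at about -5.5 in these data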
KCNQ2 pot: enhances the rat KCNQ2 potassium channel | O88943 | AID 2239 | 0.54% of 310,000 active | CHO-K1 KCNQ2, FluxOR thallium flux fluorescence; stronger effect = higher value | B-score at 10 µM;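 active means fluorescence ratio B-score at least 3 SD of library B-scores, with initial fluorescence B-score within 3 of them, cut at about 5.3 in these data; same plate scores as AID 2156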;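 further: B-score of peak minus minimum over baseline fluorescence ratio after K+ and Tl+ stimulus; positive B-score means potentiation of KCNQ2 with more thallium influx and brighter signal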
Kir21 conf inh: confirmation of mouse Kir2.1 potassium channel inhibitors | shares compounds with KCNQ2 pot | Kir2.1-expressing cells, FluxOR thallium flux fluorescence; stronger effect = lower value | Tl flux remaining, % of negative control (stronger effect = lower value), % at 10 µM | 41% of 2,300 active;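 active means Primary-screen hit whose thallium flux fell at least 3 control SD below untreated wells in both duplicates, with normal baseline fluorescence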;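 further: 0% = blank wells without stimulus and 100% = stimulated no-compound controls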
HEK293 ctr: counter-screen for Kir2.1 inhibitors: effect in parental HEK293 cells; FluxOR thallium flux fluorescence; 0% = unstimulated blank wells; 19% of 2,300 active; FluxOR signal as % of negative control (100 = no effect), % at 10 µM; AID 2105; shares compounds with KCNQ2 pot;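 active means dye signal at least 3 control SD above or below untreated wells in both duplicates, raw fluorescence within 3, either direction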;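 further: percent is based on the flux ratio of peak minus minimum fluorescence over baseline F0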
CHO-K1 Tl ctr: counter-screen for KCNQ2 potentiators: effect in parental CHO-K1 cells; FluxOR thallium flux fluorescence; zero = vehicle mean+3SD, 100% = vehicle-minus-blank window; 43% of 1,200 active; shares compounds with KCNQ2 pot; AID 2282; activity increase over 3SD of controls, % at 10 µM;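 active means signal rise of at least 3 SD above the untreated control mean, in both duplicate wells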;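 further: counter screen of KCNQ2 potentiator hits so any rise reflects channel-independent effects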
KCNQ1 sel pot: tests whether KCNQ2 potentiators also act on human KCNQ1 | activation over 3SD threshold, % at 10 µM | CHO KCNQ1 stable, FluxOR thallium flux fluorescence; beyond 3SD, as % of vehicle-control signal | 28% of 1,200 active | shares compounds with KCNQ2 pot;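 active means fluorescence ratio rise of at least 3 SD of vehicle wells above their mean, in both replicate wells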;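 further: 0% = vehicle mean plus 3 SD and 100% = vehicle minus unstimulated blank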
KCNQ2 pot conf: rat KCNQ2 channel potentiator confirmation; shares compounds with KCNQ2 pot; CHO-KCNQ2 cells, FluxOR thallium flux fluorescence; potentiation, less the hit threshold, % at 10 µM; 68% of 1,200 active;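 active means fluorescence ratio rising 3 SD or more over the vehicle control mean in both replicates, plus primary screen hit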;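 further: peak minus minimum thallium fluorescence divided by baseline after K/Tl stimulus; 0% = vehicle mean plus 3 SD and 100% = vehicle minus unstimulated blank difference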
Kir21 spec: selectivity of KCNQ2 potentiators: effect on mouse Kir2.1 | shares compounds with KCNQ2 pot | HEK293 Kir2.1, FluxOR thallium flux fluorescence | activity over 3SD threshold, % at 10 µM | 2% of 1,200 active;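 active means fluorescence ratio rise of at least 3 SD above the vehicle-control mean, seen in both replicates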;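 further: 0% = vehicle mean plus 3 SD and 100% = vehicle minus no-stimulus blank window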
KCNQ2 W236L MoA: rat KCNQ2 W236L mutant potentiation by KCNQ2 potentiators. shares compounds with KCNQ2 pot. CHO KCNQ2-W236L, automated patch clamp current. current increase over 3SD of negative controls (%), stronger effect = higher value, % at 25 µM. 10% of 940 active. AID 2558;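 active means current increase at least 3 SD of the untreated controls above them in both duplicate recordings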
* marks the source's active call; other numbers are inactive results; i = inactive; nt = no result given. A selection: hits, their analogues and other compounds. The true share with any hit is near 1.6%.

SMILES	KCNQ2 inh	KCNQ2 pot	Kir21 conf inh	HEK293 ctr	others
NS(=O)(=O)c1ccc(CCNC(=O)c2ccccc2F)cc1	i	nt	nt	nt
COc1cccc(NC(=O)c2nc(S(C)(=O)=O)ncc2Cl)c1	i	nt	63%*	64%*
O=C(O)c1ccccc1NS(=O)(=O)c1cccc(C(F)(F)F)c1	i	nt	nt	nt
Cc1noc(C)c1CSc1nc2sc(C)c(C)c2c(=O)n1-c1ccccc1	i	nt	nt	nt
CC(=O)Oc1cccc(Nc2ncnc3ccccc23)c1	i	nt	nt	nt
O=C1NC2(CCCc3ccccc32)C(=O)N1Cc1nnc(-c2ccccc2Br)o1 (configuration not stated)	i	nt	nt	nt
Cc1ccc(C(=O)CSc2nc(C(C)C)nc3ccccc23)cc1	i	3.9	nt	nt
O=c1[nH]cc(I)cc1I	i	7.4*	i	i	CHO-K1 Tl ctr=133*;KCNQ1 sel pot=32*;KCNQ2 pot conf=-20;Kir21 spec=-36
CC(=O)c1c(N2CCN(Cc3ccccc3)CC2)[nH]c(-c2ccccc2)nc1=S	i	6.2*	i	208%*	CHO-K1 Tl ctr=-18;KCNQ1 sel pot=54*;KCNQ2 pot conf=2.3*;Kir21 spec=-35;KCNQ2 W236L MoA=i
CCOC(=O)c1c(-c2cccs2)csc1NC(=O)c1ccncc1	i	0.91	nt	nt
CCNC(=S)Nc1nc2c(cc1C(=O)OCC)CCCC2	i	5.5*	i	148%*	CHO-K1 Tl ctr=7.6*;KCNQ1 sel pot=-19;KCNQ2 pot conf=-2;Kir21 spec=-30;KCNQ2 W236L MoA=i
CN(C)C(CNC(=O)c1ccc(C(F)(F)F)cc1)c1ccco1 (configuration not stated)	i	nt	nt	nt
C=CCn1c(SCC(C)=O)nc2scc(-c3ccco3)c2c1=O	i	nt	nt	nt
CC(=O)c1cccc(CN(C)CC2CCCN(CCc3ccccc3C)C2)c1 (configuration not stated)	i	0.27	51%*	i
CC1(C)C(=O)OC(C(=O)c2ccccc2)C(C)(C)C1=O (configuration not stated)	i	nt	nt	nt
Cc1occc1C(=O)Nc1cnn(CCCC(=O)O)c1	i	1.1	nt	nt
c1ccc(Nc2nc(NCC3CCCO3)c3ccccc3n2)cc1 (configuration not stated)	i	nt	nt	nt
C=CCNC(=S)NC(=O)c1ccc(C)c(Br)c1	i	5.7*	i	i	CHO-K1 Tl ctr=22*;KCNQ1 sel pot=-26;KCNQ2 pot conf=-12;Kir21 spec=-40
N#Cc1cnc(NOCc2ccc(Cl)cc2)nc1	i	nt	nt	nt
CCc1ccc(-c2nc(SCC(=O)N(C)C3CCS(=O)(=O)C3)n[nH]2)cc1 (configuration not stated)	i	0.21	nt	nt
CCCc1cc(=O)n2[nH]c(C)cc2n1	i	1.9	nt	nt
CCOc1cc(Br)c(CC(=O)NC2CCCCCC2)cc1OCC	i	14*	i	i	CHO-K1 Tl ctr=1.1*;KCNQ1 sel pot=14*;KCNQ2 pot conf=15*;Kir21 spec=-34;KCNQ2 W236L MoA=i
CCC1CCCCN1C(=O)CSc1nc(N)cc(N)n1 (configuration not stated)	i	nt	nt	nt
COc1ccccc1C(CNC(=O)C(C)Oc1ccc(Br)cc1)N1CCCC1 (configuration not stated)	i	0.14	i	i
CC(=O)c1ccc(NC(=O)COC(=O)c2ccccc2Nc2ccccc2)cc1	i	nt	nt	nt
O=C(N/C=C/c1ccco1)Nc1cccc(Cl)c1	i	14*	i	i	CHO-K1 Tl ctr=-11;KCNQ1 sel pot=-31;KCNQ2 pot conf=61*;Kir21 spec=-20;KCNQ2 W236L MoA=i
CCN(CC)S(=O)(=O)c1ccc(C(=O)NC(=S)N(CCO)Cc2ccccc2)cc1	i	1.4	nt	nt
CCn1c(CSCc2ccc(C)cc2)nnc1SCC(=O)NCc1ccccc1	i	nt	i	i
